Measured values as given in PubChem BioAssay (Tox21).
Inconclusive results are not listed. Activity calls are given as the source filed them. Unless noted, calls come from the whole dose curve; as a rule, active = well fitted curve in the direction sought with a large enough effect in the repeat runs; inconclusive = weak or mixed curves; inactive = no such curve, though single readings can be large; an effect the other way counts as inactive or inconclusive.

How the values were obtained:
[1] = qHTS assay to identify small molecule antagonists of the estrogen related receptor (ERR) signaling pathway from Tox21 library - cell viability counter screen (AID 1224834); note: nearly all actives have a fitted effect of over 30% in size
Summary of the method: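 CellTiter-Fluor fluorescence measured; ERR cells; 17.5 h compound incubation at 37 C; 30 min reagent step.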

[2] = biological target: Luciferin 4-monooxygenase (Photinus pyralis) (UniProt P08659); test: qHTS assay to identify small molecule inhibitors of firefly luciferase (AID 1224835); note: nearly all actives have a fitted effect of over 25% in size
Chain of Luciferin 4-monooxygenase (Photinus pyralis) (P08659 whole entry, looked up): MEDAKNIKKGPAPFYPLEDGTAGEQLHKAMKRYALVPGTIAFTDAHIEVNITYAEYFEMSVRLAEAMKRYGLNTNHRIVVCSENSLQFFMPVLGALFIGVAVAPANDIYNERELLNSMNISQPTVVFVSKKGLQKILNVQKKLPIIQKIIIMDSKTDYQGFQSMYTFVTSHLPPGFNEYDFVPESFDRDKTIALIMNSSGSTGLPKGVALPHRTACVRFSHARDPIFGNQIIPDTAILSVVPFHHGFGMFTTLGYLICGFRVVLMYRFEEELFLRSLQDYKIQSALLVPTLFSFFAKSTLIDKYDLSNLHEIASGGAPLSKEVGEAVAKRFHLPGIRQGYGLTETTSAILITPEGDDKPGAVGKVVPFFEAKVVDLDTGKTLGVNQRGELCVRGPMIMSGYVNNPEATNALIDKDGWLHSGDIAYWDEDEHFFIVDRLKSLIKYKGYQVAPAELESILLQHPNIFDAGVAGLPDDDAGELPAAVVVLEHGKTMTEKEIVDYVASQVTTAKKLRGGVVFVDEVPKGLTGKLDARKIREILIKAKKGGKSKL
Summary of the method: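 Inhibition of purified Photinus luciferase is measured by luminescence. Substrate levels (D-luciferin, ATP) sit at their KM values. Each compound is tested in a concentration series.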

[3] = qHTS assay to identify small molecule agonists of the constitutive androstane receptor (CAR) signaling pathway - cell viability counter screen (AID 1224836); note: nearly all actives have a fitted effect of over 45% in size
Summary of the method: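 HepG2 cells stably carrying hCAR and a CYP2B6-2.2kb reporter; 15-concentration compounds plus PK11195 (final 0.75 uM), 23 hr at 37 C/5% CO2. Viability read by CellTiter-Fluor fluorescence.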

[4] = qHTS assay to identify small molecule antagonists of the constitutive androstane receptor (CAR) signaling pathway - cell viability counter screen (AID 1224837); note: nearly all actives have a fitted effect of over 45% in size
Summary of the method: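 Using CellTiter-Fluor, viability is scored in HepG2 cells stably carrying hCAR and a 2.2kb CYP2B6 reporter after 23 hr compound exposure across 15 concentrations, with CITCO present at 50 nM.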

[5] = biological target: Nuclear receptor subfamily 1 group I member 3 (Homo sapiens) (UniProt Q14994); test: qHTS assay to identify small molecule antagonists of the constitutive androstane receptor (CAR) signaling pathway (AID 1224838);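 note: HepG2 cells stably expressing hCAR with CYP2B6 luciferase reporter stimulated by CITCO; nearly all actives have a fitted effect of over 40% in size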
Chain of Nuclear receptor subfamily 1 group I member 3 (Homo sapiens) (Q14994 whole entry, looked up): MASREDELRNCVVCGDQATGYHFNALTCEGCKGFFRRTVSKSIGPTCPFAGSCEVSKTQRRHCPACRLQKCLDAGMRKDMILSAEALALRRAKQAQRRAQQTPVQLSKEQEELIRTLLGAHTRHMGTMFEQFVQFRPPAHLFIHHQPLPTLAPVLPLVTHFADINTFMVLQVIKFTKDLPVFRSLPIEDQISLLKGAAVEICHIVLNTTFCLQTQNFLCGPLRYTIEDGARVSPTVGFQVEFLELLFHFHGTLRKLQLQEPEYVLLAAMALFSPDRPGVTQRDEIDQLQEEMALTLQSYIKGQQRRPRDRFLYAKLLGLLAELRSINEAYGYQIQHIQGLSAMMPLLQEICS
Summary of the method: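 Reporter luminescence was quantified after 24 h exposure of hCAR/CYP2B6-2.2kb double-stable HepG2 cells to compounds at 15 concentrations in the presence of 50 nM CITCO final.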

[6] = biological target: Nuclear receptor subfamily 1 group I member 3 (Homo sapiens) (UniProt Q14994); test: qHTS assay to identify small molecule agonists of the constitutive androstane receptor (CAR) signaling pathway (AID 1224839);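 note: HepG2 cells stably carrying human CAR and a CYP2B6 luciferase reporter; nearly all actives have a fitted effect of over 15% in size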
Summary of the method: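 HepG2 cells stably co-transfected with hCAR and a CYP2B6-2.2kb luciferase reporter; compounds at 15 concentrations with 0.75 uM PK11195 present. After 24 hr at 37 C, luciferase read by ONE-Glo luminescence.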

[7] = qHTS assay to identify small molecule antagonists of the estrogen related receptor signaling pathway with the pleiotropic PPARgamma coactivator (PGC) from Tox21 10K library - cell viability counter screen (AID 1224840; active = well fitted cell-killing curve with a large enough effect in the repeat runs, not every such curve was filed as active; note: nearly all actives have a fitted effect of over 40% in size)
Summary of the method: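 Here the PGC/ERR cells serve as a cytotoxicity control: they are exposed to compounds for 17.5 hours at 37 C, and live-cell signal is quantified using CellTiter-Fluor fluorescence.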

[8] = qHTS assay to identify small molecule antagonists of the estrogen related receptor signaling pathway with the pleiotropic PPARgamma coactivator (PGC) from Tox21 10K library (AID 1224841; call rule not given here; note: actives are mostly falling curves and most rising ones were filed inactive; nearly all actives have a fitted effect of over 50% in size)
Summary of the method: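 Each well held 2,000 PGC/ERR cells, pre-incubated six hours (37 C, 5% CO2). Test substances in DMSO were added by pin tool and left for 18 h at 37 C before luciferase detection by One-Glo.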

[9] = qHTS assay to identify small molecule agonists of the estrogen related receptor signaling pathway with the pleiotropic PPARgamma coactivator (PGC) from Tox21 10K library (AID 1224842); note: nearly all actives have a fitted effect of over 15% in size
Summary of the method: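 Luminescence from One-Glo (30 min, room temperature) measured after PGC/ERR cells had 18 h at 37 C with pinned compound (23 nL in DMSO). Cells had been seeded at 2,000 per well and pre-incubated 6 h.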

[10] = biological target: Thyrotropin receptor (Homo sapiens) (UniProt P16473); test: qHTS assay to identify small molecule agonists of the thyroid stimulating hormone receptor (TSHR) signaling pathway (AID 1224843; calls by dose curve; note: nearly all actives have a fitted effect of over 45% in size)
Chain of Thyrotropin receptor (Homo sapiens) (P16473 whole entry, looked up): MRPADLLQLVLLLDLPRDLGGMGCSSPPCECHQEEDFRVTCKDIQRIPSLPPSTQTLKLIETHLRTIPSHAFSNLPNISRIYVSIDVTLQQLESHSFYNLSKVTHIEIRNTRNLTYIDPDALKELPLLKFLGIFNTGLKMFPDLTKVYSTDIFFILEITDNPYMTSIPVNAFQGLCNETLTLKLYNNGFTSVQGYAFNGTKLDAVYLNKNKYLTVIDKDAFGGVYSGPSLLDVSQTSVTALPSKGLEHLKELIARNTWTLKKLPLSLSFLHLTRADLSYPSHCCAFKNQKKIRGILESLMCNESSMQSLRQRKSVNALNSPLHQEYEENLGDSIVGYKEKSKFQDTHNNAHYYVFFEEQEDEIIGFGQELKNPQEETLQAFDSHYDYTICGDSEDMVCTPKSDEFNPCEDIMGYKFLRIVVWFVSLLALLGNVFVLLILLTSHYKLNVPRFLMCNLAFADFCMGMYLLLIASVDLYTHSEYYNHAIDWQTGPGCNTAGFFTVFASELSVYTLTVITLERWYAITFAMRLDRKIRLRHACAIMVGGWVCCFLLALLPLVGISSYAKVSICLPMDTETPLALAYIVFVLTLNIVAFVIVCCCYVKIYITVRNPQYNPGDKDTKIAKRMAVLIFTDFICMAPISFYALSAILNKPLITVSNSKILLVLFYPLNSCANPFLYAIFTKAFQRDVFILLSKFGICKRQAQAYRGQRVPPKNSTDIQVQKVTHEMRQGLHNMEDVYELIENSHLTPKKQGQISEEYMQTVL
Summary of the method: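 HEK293 cells stably bearing the thyrotropin receptor were plated at 800 cells/well and challenged with compound (30 min, RT). Accumulated cAMP was quantified via cAMP-d2 competing for cryptate-tagged antibody.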

[11] = qHTS assay to identify small molecule agonists of the hypoxia (HIF-1) signaling pathway - cell viability counter screen (AID 1224844; calls by dose curve; note: nearly all actives have a fitted effect of over 50% in size)
Summary of the method: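 Multiplexed with the HRE beta-lactamase assay, this viability read used CellTiter-Glo luminescence (30 min, RT) on HRE-bla ME-180 cells treated 17 hrs with compounds in 0.5% dialyzed FBS medium.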

[12] = qHTS assay to identify small molecule agonists of H2AX (AID 1224845; active = well fitted activation curve with a large enough effect in the signal ratio in the repeat runs, not every such curve was filed as active; the % refers to the signal ratio)
Summary of the method: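 Phospho-H2AX Ser139 measured by HTRF (ex 320 nm; em 665 and 620 nm) after 24 hr antibody incubation. Compounds, 15 concentrations, 0.76% DMSO, were applied to CHO-K1 cells for 3hr at 37C before lysis.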

[13] = qHTS assay to identify small molecule agonists of the hypoxia (HIF-1) signaling pathway (AID 1224846; active = well fitted activation curve with a large enough effect in the signal ratio in the repeat runs, not every such curve was filed as active; the % refers to the signal ratio)
Summary of the method: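 Hypoxia-pathway activation was scored as increased beta-lactamase from an HRE-controlled reporter in ME-180 cells; plated at 2,000 cells per well with 0.5% dialyzed FBS, they were exposed 17 hrs to compounds and then given CCF4-AM.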

[14] = qHTS assay to identify small molecule agonists of H2AX - cell viability counter screen (AID 1224847; calls by dose curve;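 note: wild-type CHO-K1 cells; top concentration of the series differs between compounds; nearly all actives have a fitted effect of over 30% in size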)
Summary of the method: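 CHO-K1 cells plated overnight at 37C, then exposed 3 h at 37C to compounds at 15 concentrations (0.76% DMSO final). Viability by CellTiter-Glo luminescence after 30 min at room temperature.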

[15] = qHTS assay to identify small molecule antagonists of the estrogen related receptor (ERR) signaling pathway from Tox21 library (AID 1224848); note: nearly all actives have a fitted effect of over 50% in size
Summary of the method: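 Reading was by luminescence 30 min after ONE-Glo addition. Before that, ERR cells at 2,000 per well had rested 6 h at 37 C/5% CO2 and then received pin-tooled compounds in DMSO for 18 h at 37 C.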

[16] = qHTS assay to identify small molecule agonists of the estrogen related receptor (ERR) signaling pathway from Tox21 library (AID 1224849; calls by dose curve; note: nearly all actives have a fitted effect of over 15% in size); settings: ERR reporter cell line, ONE-Glo luciferase, 18 h; at 92.4 µM (top of the series) unless noted
Summary of the method: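 Six hours post-seeding at 37 C/5% CO2, ERR cells receive DMSO-solubilised compounds; after 18 h at 37 C, ONE-Glo reagent is applied and luminescence recorded.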

[17] = qHTS RealTime-Glo MT Cell Viability Assay in HepG2 cells - 24 hour (AID 1224867); note: nearly all actives have a fitted effect of over 50% in size
Summary of the method: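 HepG2 suspension premixed with RealTime-Glo reagents is plated at 600 cells per well and left 5 h at 37 C/5% CO2. Compounds in DMSO then go in, and bioluminescence reflecting viable cell number is recorded over 40 h.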

[18] = qHTS RealTime-Glo MT Cell Viability Assay in HEK293 cells - 32 hour (AID 1224868)
Summary of the method: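 Reads taken at 0, 8, 16, 24, 32 and 40 h from the same wells. HEK293 cells (600/well) carried RealTime-Glo reagents from seeding, with compound added after a 5 h settle at 37 C.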

[19] = A CellTox Green Cytotoxicity Assay to monitor cytotoxicity in HEK293 cells - 0 hour (AID 1224869); note: nearly all actives have a fitted effect of over 50% in size
Summary of the method: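 Seeding of HEK293 cells together with cytotoxicity dye preceded a 5 h incubation at 37 C/5% CO2. Test compounds in DMSO were then added and fluorescence monitored across 40 h.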
% is set by controls: 0 for no effect and ±100 for the full control effect.

CCC(C)S (stereo unspecified)
inactive: viability change, negative = cytotoxic [1] 1.27% [at 3.27 µM] | activity change, negative = inhibition [2] 5.34% [at 4.07 µM] | viability change, negative = cytotoxic [3] 6.36% [at 3.27 µM] | activity change, negative = cytotoxicity [4] 4.49% [at 3.26 µM] | activity, negative = inhibition [5] -7.32% [at 3.26 µM] | activation [6] 0.262% [at 3.27 µM] | viability change, negative = cytotoxic [7] 2.53% [at 3.27 µM] | activity, negative = inhibition [8] 1.33% [at 3.27 µM] | activation [9] 0.822% [at 3.27 µM] | activation [10] -2.63% [at 3.27 µM] | activity change, negative = cytotoxicity [11] 6.65% [at 2.72 µM] | activation (H2AX phosphorylation) [12] -0.0858% [at 5.45 µM] | activation [13] -1.24% [at 2.67 µM] | activity change, negative = cytotoxicity [14] 4.19% [at 5.43 µM] | activity, negative = inhibition [15] 2.44% [at 3.27 µM] | activity change, positive = activation [16] 2.37% [at 3.27 µM] | activity change, negative = cytotoxicity [17] 1.23% [at 2.72 µM] | activity change, negative = cytotoxic [18] 3.1% [at 2.72 µM] | cytotoxicity [19] -0.294% [at 2.72 µM]

COc1ccc2c(c1)c(CC(=O)OCC(=O)O)c(C)n2C(=O)c1ccc(Cl)cc1
inactive: Potency [1] | Potency [2] | Potency [3] | Potency [4] | Potency [5] | Potency [6] | Potency [7] | Potency [8] | outcome [9] | Potency [10] | Potency [11] | outcome [12] | outcome [13] | Potency [14] | Potency [15] | activity change, positive = activation [16] 3.06% [at 42.5 µM] | Potency [17] | Potency [18] | Potency [19]

CC1(C)C(O)C(C)(C)C1O (stereo unspecified)
inactive: Potency [1] | Potency [2] | Potency [3] | Potency [4] | Potency [5] | Potency [6] | Potency [7] | Potency [8] | outcome [9] | Potency [10] | Potency [11] | outcome [12] | outcome [13] | Potency [14] | Potency [15] | activity change, positive = activation [16] 1.44% | Potency [17] | Potency [18] | Potency [19]

O=C1CCCN1C1CCCCC1
inactive: Potency [1] | Potency [2] | Potency [3] | Potency [4] | Potency [5] | Potency [6] | Potency [7] | Potency [8] | outcome [9] | Potency [10] | Potency [11] | outcome [12] | outcome [13] | Potency [14] | Potency [15] | activity change, positive = activation [16] -1.04% | Potency [17] | Potency [18] | Potency [19]

C[C@@H]1CCN(C(=O)[C@H](CCCN=C(N)N)NS(=O)(=O)c2cccc3c2NC[C@H](C)C3)[C@@H](C(=O)O)C1
inactive: Potency [1] | Potency [2] | Potency [3] | Potency [4] | Potency [5] | Potency [6] | Potency [7] | Potency [8] | outcome [9] | Potency [10] | Potency [11] | outcome [12] | outcome [13] | Potency [14] | Potency [15] | activity change, positive = activation [16] 6.26% [at 42.5 µM] | Potency [17] | Potency [19]

CCCN1CCCC[C@H]1C(=O)Nc1c(C)cccc1C
inactive: Potency [1] | Potency [2] | Potency [3] | Potency [4] | Potency [5] | Potency [6] | Potency [7] | Potency [8] | outcome [9] | Potency [10] | Potency [11] | outcome [12] | outcome [13] | Potency [14] | Potency [15] | activity change, positive = activation [16] 6.18% [at 42.5 µM] | Potency [17] | Potency [18] | Potency [19]

CCOC(C)(C)C
inactive: Potency [1] | Potency [2] | Potency [3] | Potency [4] | Potency [5] | Potency [6] | Potency [7] | Potency [8] | outcome [9] | Potency [10] | Potency [11] | outcome [12] | outcome [13] | Potency [14] | activity change, positive = activation [16] 3.27% | Potency [17] | Potency [18] | Potency [19]
